Among all 69,000 compounds or so, about 8,600 (12%) showed an effect of 50% or more. The list comes from a sample in which strong results are over-represented; it also holds similar structures and randomly drawn compounds.
The compounds below were run on Plasmodium berghei (assay: Screen against P. berghei liver stage (PbLuc), transformed with Luciferase, at 10uM). Conditions: tested at 10 uM.
Assay type: functional, HepG2

| Compound | INHIBITION [%] |
| --- | --- |
| CN(Cc1cnn(C)c1)C(=O)NC1CCC(O)CC1 (centres undefined) | 1.81 |
| Cn1ccc(C(=O)N2C[C@@H]3CN(CC4CC4)CCO[C@@H]3C2)n1 | 27.5 |
| O=C(CC1CNCCO1)N1CCC(c2cc(N3CCCC3)ncn2)CC1 (centres undefined) | -23.2 |
| COc1cc2c(cc1CNCc1ccnc(-n3cccn3)c1)OC(C)C2 (centres undefined) | 67.8 |
| Cc1cc(C)n(CCCN(C)c2cc(C3CC3)ncn2)n1 | 8.7 |
| CC(=O)NCCC1CCCCN1S(=O)(=O)c1cccc(F)c1 (centres undefined) | -40.5 |
| CN1CCC2(COCCN(Cc3cccc(C#N)c3)C2)C1 (centres undefined) | 89.6 |
| COCCN1CCn2cc(CN(C)Cc3ccco3)nc2C1 | 73 |
| Cn1ncc(N2CCC(CNC3Cc4ccccc4C3)C2)cc1=O (centres undefined) | 58.7 |
| CC(C)N1CCC(CC(=O)N(C)CC(=O)c2ccc(O)cc2)CC1 | 1.98 |
| O=C1N(Cc2ccc(F)c(F)c2)CCCC1(O)CNCc1cccnc1 (centres undefined) | 60.9 |
| CCCc1n[nH]c(C2CN(Cc3nnc(C4CC4)n3C)CCO2)n1 (centres undefined) | 50.1 |
| Fc1ccccc1CC1CCN(Cc2nccs2)CC1 | -131 |
| Cc1ccc(OCCN(C)C(=O)CCCC(N)=O)c(C)c1 | -7.65 |
| CS(=O)(=O)N1CCOCC2(CCN(C(=O)c3ccco3)CC2)C1 | 27.6 |
| COc1ccc(NC(=O)C(C)(C)C)cc1OCc1cccnc1 | 43.4 |
| CC(C)c1noc(CCCC(=O)Nc2cccc(F)c2)n1 | 27 |
| CN(C)C(=O)COCC1CN(Cc2ccsc2)Cc2nccn2C1 (centres undefined) | 46.2 |
| Cc1ccc2c(c1)SCC(=O)N2Cc1noc(C2CCCO2)n1 (centres undefined) | 14.9 |
| CC(C)(C)c1n[nH]cc1CNCC1CCN(CC(F)(F)F)C1 (centres undefined) | -35.2 |
| O=C(O)c1cc(-c2cccs2)nc2c(Br)cnn12 | 15.9 |
| Cc1cccc(OC2CCN(C(=O)NCc3cc[nH]n3)CC2)c1C | 88.4 |
| O=C(N[C@H]1CN[C@H]2CCCO[C@H]21)c1cscn1 | 1.81 |
| Cc1ncccc1O[C@H]1CCN(C(=O)Cc2cccs2)CC[C@@H]1O | 42.9 |
| CCSCCNC(=O)c1ccc(S(=O)(=O)N2C[C@H]3C[C@@H]2CN3)cc1 | 9.91 |
| CCNC(=O)C1CCN(c2nccc(C3CCCC3)n2)C1 (centres undefined) | -2.34 |
| CN(Cc1ccncc1)C1CC2(CCN(c3ncc(F)cn3)CC2)C1 | 55.5 |

| Compound | INHIBITION [%] |
| --- | --- |
| COc1cccc(CNc2cnn(C)c(=O)c2Cl)c1 | 49.6 |
| COc1ccccc1C1=NOC(CC2(C(=O)NCCO)CCOCC2)C1 (centres undefined) | 8.72 |
| Fc1ccc(Br)c(NCc2nnsc2Cl)c1 | 43.1 |
| NC(=O)Cn1nc(-c2ccccc2F)ccc1=O | 15.4 |
| CC(C)N1CCOC(CC(=O)N2CCCN(Cc3cccs3)CC2)C1 (centres undefined) | 28.5 |
| Cc1noc(CCCC(=O)NCCc2cc3ccccc3[nH]2)n1 | 7.18 |
| O=C(Cc1n[nH]c2ccccc12)N1CCC(Nc2cccnn2)CC1 | 49.3 |
| O=C(c1ncoc1C1CC1)N1CCN(CCOc2ccccc2)CC1 | 26.7 |
| CCOc1ncccc1NC(=O)NCC(C)O (centres undefined) | -1.14 |
| CC(CNC(=O)c1ccc(Cl)cc1F)N1CCN(C)CC1 (centres undefined) | 25 |
| Cc1ccc(C(C)N(C)CCS(=O)(=O)CCC(N)=O)cc1 (centres undefined) | 56.3 |
| COc1ccc(F)c(-c2nccn2CCN2CCCC2)c1 | 18.2 |
| OCC1(CNC2CCc3cc4c(cc32)OCCO4)CC1 (centres undefined) | -122 |
| Cc1ccc(C(=O)N2CCC3(CCN3Cc3ccc(F)cc3)C2)cn1 (centres undefined) | 62.9 |
| CCCNC(=O)CCNc1cncc(-n2nc(C)cc2C)n1 | -2.03 |
| O=S(=O)(c1cccs1)N1CCCn2nnc(CN3CCCCC3)c2C1 | 23.2 |
| O=C(c1ccncc1)N1CCOC2(CCCN(c3nncs3)C2)C1 (centres undefined) | 58.4 |
| O=C(C1CC1)N1CCCC1C1CCN(Cc2ccccc2)CC1 (centres undefined) | -12.6 |
| CCn1cc(C(=O)N2CCOCC2)cn1 | -60.9 |
| CNC(=O)[C@@H](C1CC1)N1CCC[C@H]1C(=O)NCC(C)C | -19.6 |
| OCCN1CCCC(c2nccnc2Oc2ccccc2)C1 (centres undefined) | -3.31 |
| CN(C)CCN1C(=O)C2(CCN(CC3CC3)CC2)c2ccccc21 | 27.6 |
| O=C(NCc1cccnc1)NC1CCC2(CCC(=O)N2CC2CC2)CC1 (centres undefined) | 40.3 |
| COc1cccc(Nc2nc(N3CCCC3)nc3c2CNCC3)c1 | 42.5 |
| COc1cccc(C(=O)N2C[C@@H](c3ccccc3)[C@@H]3NCCCC[C@@H]32)c1 | 5.11 |
| CN1C[C@@H](C(=O)NC2CCCC2)[C@@]2(COc3ccc(F)cc3C2=O)C1 | 23.85 |
| O=C(C1CCOCC1)N1CC[C@H]2[C@H]1CCN2c1nncs1 | 40.8 |
